Assay results as given in PubChem BioAssay (EPA / NIEHS).
Records with an inconclusive call do not appear. Calls of active or inactive are those of the source. The calls were made as follows, unless noted: active = hit-call score of the fitted dose curve at least 0.9, where 1 is the maximum; inactive = score below 0.9.

Legend:
[1] = molecular target: human Retinoid X Receptor beta (RXRb), RXRB (gene 6257) (UniProt P28702); assay: ATG_RXRb_TRANS: Attagene TRANS-FACTORIAL HepG2 Assay for human Retinoid X Receptor beta (RXRb) (AID 2283013; active = hit-call score of the fitted dose curve at least 0.9, where 1 is the maximum)
Chain of human Retinoid X Receptor beta (RXRb), RXRB (gene 6257) (P28702 whole entry, looked up, the tested form may be a part): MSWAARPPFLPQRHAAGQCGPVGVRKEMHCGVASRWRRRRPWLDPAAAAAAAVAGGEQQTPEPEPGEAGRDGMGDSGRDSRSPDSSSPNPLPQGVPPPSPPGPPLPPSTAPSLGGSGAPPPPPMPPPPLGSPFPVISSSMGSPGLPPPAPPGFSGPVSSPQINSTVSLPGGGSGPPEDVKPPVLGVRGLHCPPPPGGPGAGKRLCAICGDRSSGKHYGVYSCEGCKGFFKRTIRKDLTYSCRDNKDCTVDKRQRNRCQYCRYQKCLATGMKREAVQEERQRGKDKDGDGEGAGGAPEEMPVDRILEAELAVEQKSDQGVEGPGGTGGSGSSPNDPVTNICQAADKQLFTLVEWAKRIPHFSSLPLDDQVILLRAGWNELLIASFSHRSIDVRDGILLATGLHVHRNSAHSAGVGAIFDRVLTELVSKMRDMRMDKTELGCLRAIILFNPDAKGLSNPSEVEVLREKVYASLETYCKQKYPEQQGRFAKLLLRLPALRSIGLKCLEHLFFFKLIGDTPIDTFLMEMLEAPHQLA
Summary of the method: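 HepG2 cells transiently transfected with multiplexed reporter units driven by GAL4-UAS and exogenous chimeric NR-Gal4 proteins; treated 24 h. Reporter mRNA measured by RT-PCR, 6-FAM labelling and capillary electrophoresis; gain-of-signal fitted versus DMSO baseline.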

[2] = molecular target: human Thyroid Receptor alpha (THRa1), THRA (gene 7067) (UniProt P10827); assay: ATG_THRa1_TRANS: Attagene TRANS-FACTORIAL HepG2 Assay for human Thyroid Receptor alpha (THRa1) (AID 2283014; active = hit-call score of the fitted dose curve at least 0.9, where 1 is the maximum)
Chain of human Thyroid Receptor alpha (THRa1), THRA (gene 7067) (P10827 whole entry, looked up, the tested form may be a part): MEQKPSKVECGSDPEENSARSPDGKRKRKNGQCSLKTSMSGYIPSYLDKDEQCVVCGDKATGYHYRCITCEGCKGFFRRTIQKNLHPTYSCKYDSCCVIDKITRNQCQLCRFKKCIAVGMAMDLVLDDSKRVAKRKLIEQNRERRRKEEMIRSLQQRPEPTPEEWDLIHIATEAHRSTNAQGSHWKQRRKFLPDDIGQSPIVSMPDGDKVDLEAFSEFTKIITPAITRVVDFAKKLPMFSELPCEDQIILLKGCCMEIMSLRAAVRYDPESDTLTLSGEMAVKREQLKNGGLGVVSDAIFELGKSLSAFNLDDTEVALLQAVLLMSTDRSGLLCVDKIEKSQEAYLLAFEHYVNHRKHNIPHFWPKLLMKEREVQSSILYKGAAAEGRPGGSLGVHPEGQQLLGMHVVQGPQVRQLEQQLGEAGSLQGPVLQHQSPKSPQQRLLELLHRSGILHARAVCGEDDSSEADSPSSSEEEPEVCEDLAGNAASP
Summary of the method: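 Reporter transcript induction, read by capillary electrophoresis of 6-FAM-labelled RT-PCR products, reflects activity of a transfected THRa1-Gal4 fusion in HepG2 liver cells. Cells were dosed for 24 h; activity was fitted in the positive direction against DMSO.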

[3] = read-out: E-selectin (Homo sapiens) (UniProt P16581); assay: BSK_3C_Eselectin: BioMAP Diversity Plus: 3C Assay for Eselectin Biomarker Activity (AID 2283015); settings: primary human endothelial cells (HUVEC); actives raise or lower the signal
Summary of the method: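 ELISA read-out of E-selectin on endothelial monolayers after 24 h chemical treatment. Human umbilical vein primary cells served as the system, with DMSO defining baseline activity for bidirectional fitting.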

[4] = read-out: Interleukin-1 alpha (IL1a), IL1A (gene 3552); assay: BSK_BE3C_IL1a: BioMAP Diversity Plus: BE3C Assay for Interleukin-1 alpha (IL1a) Biomarker Activity (AID 2283016); settings: primary human bronchial epithelial cells; actives raise or lower the signal
Summary of the method: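 Human primary bronchial epithelial cells (BE3C system) were dosed with compound and IL-1a measured by ELISA 24 h later. Activity was fitted bidirectionally against DMSO baseline; cytotoxicity was tracked in parallel cultures by SRB total-protein staining.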

[5] = read-out: Monocyte Chemoattractant Protein-1 (MCP1), CCL2 (gene 6347); assay: BSK_3C_MCP1: BioMAP Diversity Plus: 3C Assay for Monocyte Chemoattractant Protein-1 (MCP1) Biomarker Activity (AID 2283017); settings: primary human endothelial cells (HUVEC); actives raise or lower the signal
Summary of the method: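 ELISA read-out of MCP-1 from human umbilical vein endothelial cell cultures harvested 24 h post-dosing. Gain or loss of signal was fitted relative to DMSO.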

[6] = read-out: Monocyte Chemoattractant Protein-1 (MCP1), CCL2 (gene 6347); assay: BSK_4H_MCP1: BioMAP Diversity Plus: 4H Assay for Monocyte Chemoattractant Protein-1 (MCP1) Biomarker Activity (AID 2283018); settings: primary human endothelial cells (HUVEC); actives raise or lower the signal
Summary of the method: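 Human umbilical vein endothelial cells (4H system) dosed with chemical; MCP-1 measured by ELISA 24 h after dosing. Bidirectional curve fitting against DMSO negative control as baseline; parallel SRB total-protein staining tracks overt cytotoxicity.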

[7] = read-out: Human Leukocyte Antigen - DR isotype (HLADR), HLA-DRA (gene 3122); assay: BSK_3C_HLADR: BioMAP Diversity Plus: 3C Assay for Human Leukocyte Antigen - DR isotype (HLADR) Biomarker Activity (AID 2283019); settings: primary human endothelial cells (HUVEC); actives raise or lower the signal
Summary of the method: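 ELISA readout of surface HLA-DR on human umbilical vein endothelium, taken 24 h after chemical treatment. Gain- and loss-of-signal were both fitted relative to DMSO.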

[8] = read-out: Interleukin-8 (IL8), CXCL8 (gene 3576); assay: BSK_3C_IL8: BioMAP Diversity Plus: 3C Assay for Interleukin-8 (IL8) Biomarker Activity (AID 2283020); settings: primary human endothelial cells (HUVEC); actives raise or lower the signal
Summary of the method: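 Primary human umbilical vein endothelial cells (3C system) were exposed to test chemical for 24 h, then IL-8 was quantified by ELISA. Responses were fitted bidirectionally against DMSO vehicle as baseline.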

[9] = BSK_3C_SRB: Viability Assessment in the BioMAP Diversity Plus: 3C Assay (AID 2283023); settings: primary human endothelial cells (HUVEC);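 also: fitted both ways against DMSO so a hit may be signal rise or drop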
Summary of the method: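 Absorbance at 560 nm of sulforhodamine B-stained (0.1%) total protein served as a cytotoxicity readout in human umbilical vein endothelial cells, 24 h after chemical treatment. Signal was fitted bidirectionally relative to DMSO.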

[10] = read-out: Pselectin, SELP (gene 6403); assay: BSK_4H_Pselectin: BioMAP Diversity Plus: 4H Assay for Pselectin Biomarker Activity (AID 2283026); settings: primary human endothelial cells (HUVEC); actives raise or lower the signal
Summary of the method: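 Primary human umbilical vein endothelial cells were exposed to test chemical for 24 h, then cell-surface P-selectin was quantified by ELISA. Activity was fitted bidirectionally against DMSO as negative control and baseline.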

[11] = BSK_BE3C_SRB: Viability Assessment in the BioMAP Diversity Plus: BE3C Assay (AID 2283028); settings: primary human bronchial epithelial cells;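 as to AC50: fitted both ways so AC50 may mark signal gain or loss versus DMSO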
Summary of the method: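 Cells (human bronchial epithelial, primary) are treated with chemicals, and after 24 h the parallel cultures are fixed in 10% TCA. These are then stained with 0.1% SRB and read at 560 nm. Gain or loss of signal is fitted relative to DMSO.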

[12] = read-out: Thrombomodulin, THBD (gene 7056); assay: BSK_3C_Thrombomodulin: BioMAP Diversity Plus: 3C Assay for Thrombomodulin Biomarker Activity (AID 2283029); settings: primary human endothelial cells (HUVEC); actives raise or lower the signal
Summary of the method: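 Primary human umbilical vein endothelial cells (3C system) were exposed to chemical for 24 h, then thrombomodulin levels were measured by ELISA. Activity was fitted bidirectionally against the DMSO negative control as baseline.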

[13] = read-out: Urokinase-type plasminogen activator receptor (uPAR), PLAUR (gene 5329); assay: BSK_4H_uPAR: BioMAP Diversity Plus: 4H Assay for Urokinase-type plasminogen activator receptor (uPAR) Biomarker Activity (AID 2283030); settings: primary human endothelial cells (HUVEC); actives raise or lower the signal
Summary of the method: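 Cell-surface uPAR ELISA signal, measured 24 h after dosing human umbilical vein endothelial cells, was analyzed with bidirectional fitting relative to DMSO. Parallel SRB staining of total protein tracked overt cytotoxicity.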

[14] = molecular target: Retinoic acid receptor RXR-alpha (Homo sapiens) (UniProt P19793); assay: ATG_RXRa_TRANS: Attagene TRANS-FACTORIAL HepG2 Assay for human Retinoid X Receptor alpha (RXRa) (AID 2283012; active = hit-call score of the fitted dose curve at least 0.9, where 1 is the maximum)
Chain of Retinoic acid receptor RXR-alpha (Homo sapiens) (P19793 whole entry, looked up, the tested form may be a part): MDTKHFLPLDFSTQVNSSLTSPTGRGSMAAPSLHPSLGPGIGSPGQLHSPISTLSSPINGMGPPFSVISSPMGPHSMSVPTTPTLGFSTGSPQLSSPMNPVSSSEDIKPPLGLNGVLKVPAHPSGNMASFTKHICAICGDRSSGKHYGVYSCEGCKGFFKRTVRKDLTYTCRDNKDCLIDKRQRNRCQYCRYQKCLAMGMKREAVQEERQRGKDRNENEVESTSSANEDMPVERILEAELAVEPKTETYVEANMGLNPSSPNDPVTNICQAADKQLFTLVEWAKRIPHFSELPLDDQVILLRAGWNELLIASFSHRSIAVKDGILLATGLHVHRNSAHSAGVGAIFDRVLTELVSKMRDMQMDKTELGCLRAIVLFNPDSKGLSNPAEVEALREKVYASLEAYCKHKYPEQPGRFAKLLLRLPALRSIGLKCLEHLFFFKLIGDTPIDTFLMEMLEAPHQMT
Summary of the method: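 HepG2 cells transiently transfected with multiplexed GAL4-UAS reporter units and chimeric NR-GAL4 fusions, dosed 24 h. Reporter mRNA measured by RT-PCR, FAM labelling, HpaI digestion and capillary electrophoresis; gain-of-signal fitted relative to DMSO baseline.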

[15] = molecular target: human Vitamin D Receptor (VDR), VDR (gene 7421) (UniProt P11473); assay: ATG_VDR_TRANS: Attagene TRANS-FACTORIAL HepG2 Assay for human Vitamin D Receptor (VDR) (AID 2283022; active = hit-call score of the fitted dose curve at least 0.9, where 1 is the maximum)
Chain of human Vitamin D Receptor (VDR), VDR (gene 7421) (P11473 whole entry, looked up, the tested form may be a part): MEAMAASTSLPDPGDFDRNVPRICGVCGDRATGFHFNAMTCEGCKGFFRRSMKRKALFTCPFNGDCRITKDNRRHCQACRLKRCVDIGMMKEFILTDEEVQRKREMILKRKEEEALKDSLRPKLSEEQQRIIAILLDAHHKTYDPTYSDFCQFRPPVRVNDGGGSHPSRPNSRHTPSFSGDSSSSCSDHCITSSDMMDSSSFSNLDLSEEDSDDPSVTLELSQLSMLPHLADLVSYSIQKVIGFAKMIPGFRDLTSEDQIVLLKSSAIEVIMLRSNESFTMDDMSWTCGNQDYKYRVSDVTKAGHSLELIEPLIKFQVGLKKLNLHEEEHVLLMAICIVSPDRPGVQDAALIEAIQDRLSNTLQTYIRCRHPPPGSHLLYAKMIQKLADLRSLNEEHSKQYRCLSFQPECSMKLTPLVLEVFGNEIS
Summary of the method: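 Steps: transfect HepG2 with GAL4-UAS-driven reporter constructs; dose compounds 24 h; isolate RNA, reverse-transcribe, PCR-amplify with 6-FAM-labelled primer extension and HpaI digestion; quantify fragments by capillary electrophoresis relative to DMSO.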

[16] = read-out: Matrix Metallopeptidase 1 (MMP1), MMP1 (gene 4312); assay: BSK_BE3C_MMP1: BioMAP Diversity Plus: BE3C Assay for Matrix Metallopeptidase 1 (MMP1) Biomarker Activity (AID 2283024); settings: primary human bronchial epithelial cells; actives raise or lower the signal
Summary of the method: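 Primary human bronchial epithelial cells were dosed with test chemicals, and MMP1 levels were measured by ELISA 24 h later. Data were fitted bidirectionally against DMSO as the negative control and activity baseline.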

Measured: AC50

Chain of E-selectin (Homo sapiens) (P16581 whole entry, looked up): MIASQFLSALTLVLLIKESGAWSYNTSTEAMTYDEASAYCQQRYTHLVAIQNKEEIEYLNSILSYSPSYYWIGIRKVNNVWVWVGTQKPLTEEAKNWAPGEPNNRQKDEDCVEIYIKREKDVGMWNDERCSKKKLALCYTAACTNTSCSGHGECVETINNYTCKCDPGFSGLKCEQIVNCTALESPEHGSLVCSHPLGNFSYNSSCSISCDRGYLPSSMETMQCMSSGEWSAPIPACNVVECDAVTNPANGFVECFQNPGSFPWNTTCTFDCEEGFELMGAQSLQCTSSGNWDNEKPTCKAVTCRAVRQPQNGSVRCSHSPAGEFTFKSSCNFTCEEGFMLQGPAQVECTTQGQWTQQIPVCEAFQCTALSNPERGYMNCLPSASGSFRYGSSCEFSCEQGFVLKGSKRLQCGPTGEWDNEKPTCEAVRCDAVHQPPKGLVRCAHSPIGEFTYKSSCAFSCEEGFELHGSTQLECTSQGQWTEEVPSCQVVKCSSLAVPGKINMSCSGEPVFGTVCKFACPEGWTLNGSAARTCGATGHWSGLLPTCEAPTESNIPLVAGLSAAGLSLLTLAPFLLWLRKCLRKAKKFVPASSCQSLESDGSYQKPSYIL

C=CC(=O)OCC(CO)(COC(=O)C=C)COC(=O)C=C
active: [3] 0.269 µM | [4] 0.898 µM | [5] 0.185 µM | [6] 0.333 µM | [7] 0.135 µM | [8] 0.303 µM | [9] 0.294 µM | [10] 0.341 µM | [11] 20 µM | [13] 0.964 µM
inactive: [1] | [2] | [12]

CC(C)=CC(=O)O
inactive: [14] | [15]

O=C1OC2(c3ccc(O)cc3Oc3cc(O)ccc32)c2ccccc21
active: [7] 20 µM | [8] 20 µM
not listed: [1] | [16]
inactive: all other assays above

CC(=O)OC/C=C(C)/C=C/C=C(C)/C=C/C1=C(C)CCCC1(C)C
inactive: [14] | [15]

CCCCCCCCCC(=O)OCC
active: [1] 100 µM | [3] 15.2 µM | [4] 20 µM | [5] 32 µM | [6] 29.7 µM | [7] 14.4 µM | [8] 33.2 µM | [9] 32 µM | [10] 30.9 µM | [12] 29.7 µM | [13] 20 µM
inactive: [14] | [15] | [11]

C=CC(=O)OCCCCCC
inactive: [14] | [2]

[Na+]
inactive: [1] | [2]

CC(=O)OC(C)(C)C1CC=C(C)CC1 (stereo not given)
active: [3] 31 µM | [5] 31.3 µM | [6] 29.8 µM | [7] 31.3 µM | [9] 31.5 µM | [10] 31.2 µM | [13] 30.8 µM
not listed: [2] | [15]
inactive: all other assays above

C=C(C)C(=O)OCCOCCOC(=O)C(=C)C
inactive: [14] | [1] | [15]

CCCCCC(=O)O[C@]1(C(C)=O)CC[C@H]2[C@@H]3CCC4=CC(=O)CC[C@]4(C)[C@H]3CC[C@@]21C
inactive: [14] | [15]

Nc1ccc(O)c(N)c1
inactive: [1] | [2]

O=S(=O)(O)CCCN1CCOCC1
inactive: [14] | [1] | [15]

CC/C=C\CCCCO
inactive: [14] | [2]

NC(=O)c1cnccn1
inactive: [14] | [1] | [15]

CC(C)CCCC(C)(C)O
not listed: [2] | [15] | [16]
inactive: all other assays above

CCOC(=O)CC1(C)OCC(C)O1 (stereo not given)
inactive: [14] | [2]

Cc1ccncc1
inactive: [14] | [2] | [15]

c1ccc2scnc2c1
inactive: [1] | [2]

Cc1cc(O)c2c(c1)C(=O)c1cc(O)cc(O)c1C2=O
inactive: [14]
active: [2] 12.6 µM
